Holding throughout (experiment): NCI-60 one-dose screen, 48 h (100 = growth as untreated, 0 = no growth, -100 = all killed)
For assay [1], the system named is SR leukemia. The note with it: 10 µM unless noted.
Assay [2] has as its system RPMI-8226 leukemia. The conditions noted are these: 10 µM unless noted.
The subject of assay [3] is OVCAR-8 ovarian. The note with it: 10 µM unless noted.
Assay [4] deals with OVCAR-5 ovarian. The note with it: 10 µM unless noted.
The test system of assay [5] is OVCAR-4 ovarian. The conditions noted are these: 10 µM unless noted.
Assay [6] relates to SK-OV-3 ovarian. The note with it: 10 µM unless noted.
In assay [7] the test system is IGROV1 ovarian. The conditions noted are these: 10 µM unless noted.
Assay [8] relates to OVCAR-3 ovarian. The note with it: 10 µM unless noted.
The subject of assay [9] is HS 578T breast. The conditions noted are these: 10 µM.
Assay [10] deals with NCI/ADR-RES ovarian. The conditions noted are these: 10 µM unless noted.

About 83,000 compounds went through this panel and 20% of them were active in at least one assay; those are over-represented in the sample as a whole.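 Single-dose data. Exposure time 48 hours. Values below 10 considered active.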 A number with no mark means an inactive call. Calls of active or inactive are those of the source.

As for `COc1ccc(Nc2ncccc2NC(=O)c2cn(Cc3cccc(Oc4ccccc4)c3)nn2)cc1`, the growth in assay [1] was 74.2%; in assay [2], 86%; in assay [3], 87.5%; in assay [4], 105%; in [5], 78.7%; in [6] it was 103%. The growth in assay [7] was 98.8%; in assay [8], 92%; in assay [9], 95.7%; in assay [10], 76.6%.
Take `COc1cc2c(cc1O)c(=O)n(CCN(C)C)c1c3cc4c(cc3ncc21)OCO4`: the growth in assay [1] is 4.06% (active); in assay [2], -30.3% (active); in assay [3], -9.58% (active); in assay [4], -1.62% (active); in [5], -1.86% (active); in [6], 3.14% (active). Moreover, the growth was 0.0353% (active) in [7], -39.9% (active) in [8], 11.4% in assay [9] and -12.6% (active) in assay [10].
With `COc1ccc2nc3cc(Cl)ccc3c(Nc3ccc(N(C)C)cc3)c2c1`, the growth was 1.55% (active) in [1]; 27.2% in assay [2]; 90.5% in assay [3]; 110% in assay [4]; 88.7% in assay [5]; 85.7% in assay [6]. Also, the growth was 97% in [7], 95.9% in assay [8], 109% in [9] and 87.1% in [10].
As for `CCCCn1c(C)nc2ccc(Nc3nc(N4CCN(C)CC4)nc4nc[nH]c34)cc21`, the growth is 84% in assay [1]; 88.2% in [2]; 91.8% in [3]; 95.6% in assay [4]; 97.8% in assay [5]; 104% in assay [6]. For the same molecule, the growth was 94.1% in assay [7], 99.2% in assay [8], 86.8% in assay [9] and 104% in assay [10].
As for `CCN1CCN(c2cc(C)nc(N(CCCNc3ccnc4cc(Cl)ccc34)Cc3ccc4c(c3)OCO4)n2)CC1`, the growth in assay [1] was -40.3% (active); in assay [2], -49.6% (active); in [3], 9.03% (active); in [4], 50.2%; in [5] it was 27.7%; in [6] it was 72.1%. For the same molecule, the growth in assay [7] is 5.03% (active); in assay [8] it was -26.9% (active); in assay [9], -27.1% (active); in assay [10] it was 14.2%.
Take `Nc1c(Cl)cccc1[N+](=O)[O-]`: the growth was 104% in assay [1]; 100% in assay [2]; 102% in assay [3]; 102% in assay [4]; 111% in assay [5]; 108% in assay [6]. Also, the growth in [7] was 112%; in [8], 111%; in assay [9] it was 87.8%; in assay [10] it was 102%.
Regarding `COc1cc(NC2CCC(=O)N2c2ccc(Cl)cc2Cl)cc(OC)c1OC` (stereo not given), the growth in assay [1] is 95.6%; in assay [2], 102%; in assay [3] it was 103%; in assay [4] it was 99.5%; in assay [5], 101%; in assay [6], 102%. Further, the growth in assay [7] is 105%; in assay [8], 101%; in assay [9], 102%; in assay [10] it was 99.5%.
On to `c1ccc2c(c1)CCN(NCCN1CCCC1)C2`, for which the growth is 103% in [1]; 95.5% in [2]; 101% in assay [3]; 94.7% in [4]; 106% in assay [5]; 84.6% in assay [6]. Further, the growth in [7] was 96.3%; in [8], 99.9%; in assay [9], 85.6%; in assay [10], 96.1%.
In the case of `CC(C)[C@@H]1CC[C@]2(CO2)[C@@H]2C(=O)OCC(C(=O)O)=C[C@H]21`, the growth in assay [1] is -4.75% (active); in [2] it was -34.6% (active); in [3], 4.64% (active); in [4], 22%; in assay [5], 12.7%; in assay [6], 15.7%. Besides, the growth is 5.4% (active) in assay [7], 5.83% (active) in assay [8], -5.29% (active) in assay [9] and -12.1% (active) in [10].
Regarding `COc1cnc2c(c1)C(=O)c1c-2n(CCCn2ccnc2)c(=O)c2cc(Cl)ccc12`, the growth was -10.3% (active) in [1]; -15.3% (active) in [2]; 17.4% in assay [3]; 26.6% in assay [4]; 40.4% in [5]; -28% (active) in assay [6]. For the same molecule, the growth was 35.2% in assay [7], -8.34% (active) in assay [8], 75.1% in [9] and 4.79% (active) in [10].
Turning to `COc1cc2cc(NCc3ccc(F)cc3)nc(C)c2cc1OC`, the growth in [1] is 22.2%; in [2], 14.2%; in assay [3] it was 51%; in assay [4], 53.4%; in assay [5] it was 96.7%; in assay [6] it was 75.3%. For the same molecule, the growth in assay [7] is 59.1%; in [8], 68.2%; in assay [9], 75.8%; in [10] it was 44.4%.
`Cc1ccc(-c2cc3c(SCC(=O)Nc4cc(C(F)(F)F)ccc4Cl)nccn3n2)cc1`: the growth in assay [1] is -10.2% (active); in [2] it was -12.5% (active); in assay [3] it was 33.1%; in assay [4], 84.7%; in [5], 38.1%; in assay [6], 84.3%. The growth in assay [7] is 52.7%; in assay [8], 82.3%; in assay [9], 87%; in assay [10] it was 42.5%.
`CC(C)n1c(NCCc2ccc(O)c(O)c2)nc2c1c(=O)n(C)c(=O)n2C`: the growth in [1] was 87.2%; in [2], 77.4%; in assay [3] it was 104%; in assay [4], 79.2%; in assay [5], 90.9%; in [6], 108%. Moreover, the growth in assay [7] was 110%; in assay [8], 102%; in [9], 99.5%; in assay [10], 93.1%.
On to `CC(=O)C1=C(C)NC(SCc2nnc(-c3ccc(C)cc3)o2)=NC1c1ccc(F)cc1` (stereo not given), for which the growth in assay [1] was 80.9%; in assay [2] it was 83.7%; in assay [3], 97%; in [4], 89.6%; in [5] it was 108%; in assay [6], 108%. In addition, the growth in [7] was 89%; in assay [8] it was 105%; in [9] it was 112%; in assay [10] it was 98.2%.

The record behind these values is PubChem BioAssay (NCI).
